Among all 360,000 compounds or so, about 300 (0.083%) were called active. What follows is part of a selection rich in actives, with near analogues and random picks from the rest. A number with no mark means an inactive call. Cut-off read from the data, not from the text of the source: active = activation above about 40%; inconclusive = between about 15% and that limit; inactive = weaker than that.

D(2) dopamine receptor (Homo sapiens), sequence (P14416 whole entry, looked up): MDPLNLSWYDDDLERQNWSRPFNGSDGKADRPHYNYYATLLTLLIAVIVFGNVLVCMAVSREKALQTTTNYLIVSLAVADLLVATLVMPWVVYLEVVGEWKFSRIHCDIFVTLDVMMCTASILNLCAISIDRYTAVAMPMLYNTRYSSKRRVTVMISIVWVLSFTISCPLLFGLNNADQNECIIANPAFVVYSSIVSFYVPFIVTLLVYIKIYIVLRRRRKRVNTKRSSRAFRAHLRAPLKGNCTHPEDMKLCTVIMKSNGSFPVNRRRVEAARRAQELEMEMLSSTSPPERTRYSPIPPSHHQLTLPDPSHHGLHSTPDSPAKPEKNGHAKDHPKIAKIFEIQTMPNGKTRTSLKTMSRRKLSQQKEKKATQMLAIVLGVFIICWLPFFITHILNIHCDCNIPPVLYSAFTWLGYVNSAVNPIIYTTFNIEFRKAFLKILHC

For this test, the target named is D(2) dopamine receptor (Homo sapiens) (UniProt P14416). Briefly: Beta-Arrestin HTS for Positive Allosteric Modulators of the Human D2 Dopamine Receptor: Agonists. Conditions: DiscoveRx PathHunter D2 beta-arrestin, luminescence, 90 min; active compounds read high; 100% = 57 uM dopamine signal. The source says:
There is great interest in identifying small molecule ligands for G-protein coupled receptors (GPCRs) as nearly 50% of all FDA-approved drugs target these important receptor proteins. […] Amongst the dopamine receptors (DARs), the D2 is arguably one of the most validated drug targets in neurology and psychiatry. For instance, all receptor-based antiparkinsonian drugs primarily work via stimulating the D2 DAR, whereas all FDA-approved antipsychotic agents are antagonists of this receptor. The D2 DAR is also therapeutically targeted in other disorders such as restless legs syndrome, tardive dyskinesia, Tourette's syndrome, and hyperprolactinemia.
To this end, a miniaturized qHTS screen was developed to be screened against the Molecular Libraries Small Molecule Repository (MLSMR). This assay seeks to identify agonists against the D2 DAR.
NIH Molecular Libraries Probe Production Network [MLPCN]
NIH Chemical Genomics Center [NCGC]
PI Name: David Sibley, National Institutes of Neurological Disorders and Stroke
DiscoveRx D2 cells were thawed from frozen stock and seeded at 2,100 cells/ 3 uL/well media (DiscoveRx Plating Reagent 2) with MultiDrop Combi dispenser (Thermo Scientific, Logan, UT) onto white tissue culture treated 1536-well Aurora plates (Brooks Automation, Chelmsford, MA) and allowed to attach overnight at 37 deg C, 5% CO2. Next, 23 nL/well of compound solutions in DMSO were added with a pintool transfer (Kalypsis, San Diego, CA). As the positive control, 1 uL/well dopamine (EC100, 57 uM final concentration) diluted in buffer (HBSS + 10 mM HEPES + SMB + 0.1% Tween-20) was dispensed to 1 column of each plate. The rest of the plate was dispensed with buffer only, 1 uL/well as well. The cells were stimulated by compounds or dopamine control for 90 minutes at 37 deg C, 5% CO2, after which 1.5 ul/well of DiscoveRx detection reagent was added with BioRAPTR FRD dispenser. The detection reagent was prepared by mixing of Galacton Star Substrate, Emerald II solution and PathHunter buffer (supplied by the assay kit) together at 1:5:19 proportion accordingly just prior to dispensing. The plates were incubated at ambient temperature for 1 hour and then the luminescent signal was read on ViewLux plate reader (PerkinElmer, Waltham, MA).
In the case of `CC1CC(C)CN(C(=O)COC(=O)c2ccc3ncsc3c2)C1` (centres undefined), the activation was 0.233%. Take `Cc1cccc(NC(=O)c2ccc(OCC(=O)NCc3ccccc3)cc2)c1C`: the activation was -2.68%. For the compound `Cc1csc(NC(=O)CSc2nnc(-c3cccnc3)o2)n1`, the activation is -2.74%. Regarding `COc1ccccc1CCNC(=O)CN1C(=O)NC2(CCCC2)C1=O`, the activation was -3.81%. The same measure for `COc1ccc(C(=O)O/N=C(\N)c2ccccn2)cc1[N+](=O)[O-]`: 42.1% (active); for `COCc1[nH][nH]c(=O)c1C=Nc1ccc(F)cc1F`: -3.8%; for `Oc1ccc(CN2CCN(c3ncccn3)CC2)cc1`: 57.4% (active). For the compound `CC(=O)c1nnn(-c2ccc(Cl)cc2C#N)c1C`, the activation was -0.344%. On to `COc1ccc(S(=O)(=O)N(C)C[C@H]2OCc3cnnn3CCCC(=O)N([C@H](C)CO)C[C@H]2C)cc1`, for which the activation is 4.14%. In the case of `Cc1cccc2nc(CNc3ccc(F)cc3)cn12`, the activation is -2.67%.

In the case of `COc1ccc(N2C(=O)C3C(C2=O)C(C(=O)c2ccccc2)N2CCCC32)cc1` (centres undefined), the activation was -3.43%.

As for `Cc1cc(C)cc(N(CC(=O)N2CC=C(c3ccccc3)CC2)S(=O)(=O)c2c(C)noc2C)c1`, the activation was 0.128%. In the case of `CCCCc1nccn1CCn1ccnc1CCCC`, the activation was -1.34%. In the case of `CCOc1ccc(Oc2nc(C)cc(OC)n2)nn1` it was -3.16%; in that of `COc1cccc(C(NC(C)=O)c2nc(-c3ccccc3OC)cs2)c1` (centres undefined), -6.01%; in that of `Cc1nn(-c2ccccc2)c2c1c(C)c(CCC(=O)NCC1CCCO1)c(=O)n2C` (centres undefined), -0.567%. Take `COc1cc(C(=S)N2CCOCC2)cc(OC)c1OC(=O)c1cc([N+](=O)[O-])c(C)c([N+](=O)[O-])c1`: the activation is 4.7%.

With `CC(C)c1cccc(-c2csc(C(O)c3ccccc3)n2)c1` (centres undefined), the activation was 5.04%.

`O=C(NC1CC2CCCC(C1)N2C(=O)N1CCCCC1)C1CCCCC1` (centres undefined): the activation was -2.68%.

As to `COc1ccc([N+](=O)[O-])cc1NC(=O)c1ccc(N(Cc2ccccc2C)S(C)(=O)=O)cc1`, the activation was 1.42%. The same measure for `CSc1nnc2c(n1)OC(c1cn(C)c3ccccc13)N(C(C)=O)c1ccccc1-2` (centres undefined): -3.75%; for `O=C1CSC(=O)N1CCOCCN1C(=O)CSC1=O`: -0.569%.

For the compound `CCCCN1C(=O)C(CC(=O)NC(c2ccccc2)c2ccccc2)CC(C(=O)N2CCOCC2)=C1C` (centres undefined), the activation was -7.35%. For the compound `CC(C)c1ccc(S(=O)(=O)N2CCN(C(=O)CN3C(=O)NC(C)(c4ccccc4)C3=O)CC2)cc1` (centres undefined), the activation was 1.77%.

Source of the values: PubChem BioAssay AID624465 (National Center for Advancing Translational Sciences (NCATS), 2012).
